Results as given in PubChem BioAssay (NCATS).
Records with an inconclusive call do not appear. Unmarked numbers belong to inactive results. Activity calls are given as the source filed them. Calls come from the whole dose curve; as a rule, active = well fitted cell-killing curve with a large enough effect; inconclusive = small, poorly fitted or top-dose-only effect, or effect the other way; inactive = no such curve, though single readings can be large or run the other way.

Assay: Quantitative High-Throughput drug screen in 47 multiple myeloma cell lines against the NCATS MIPE library collection: H1112_PLB cell viability assay (AID 1918967; note: nearly all actives have a fitted effect of over 30% in size)
Settings: H1112 myeloma cells viability, ATP luminescence, 48 h; series mostly up to 45.8 µM; viability: at the top concentration
Text: PI: Beverly A. Mock Ph.D.
Laboratory of Cancer Biology and Genetics,
Center for Cancer Research, National Cancer Institute,
National Institute of Health, Bethesda, Maryland
Drug resistance and disease progression are common in multiple myeloma (MM) patients, underscoring the need for new therapeutic combinations. […] We hypothesized that effective combinations would reduce MYC expression and enhance p16 activity. […] These preclinical data identify potentially useful drug combinations for evaluation in drug-resistant MM and reveal potential mechanisms of combined drug sensitivity.
Described herein is the primary MIPE qHTS used to cherrypick compounds. Validated compounds were then further tested for potential synergistic activiy.
[1] Peat TJ, Gaikwad SM, Dubois W, Gyabaah-Kessie N, Zhang S, Gorjifard S, Phyo Z, Andres M, Hughitt VK, Simpson RM, Miller MA, Girvin AT, Taylor A, Williams D, D'Antonio N, Zhang Y, Rajagopalan A, Flietner E, Wilson K, Zhang X, Shinn P, Klumpp-Thomas C, McKnight C, Itkin Z, Chen L, Kazandijian D, Zhang J, Michalowski AM, Simmons JK, Keats J, Thomas CJ, Mock BA. Drug combinations identified by high-throughput screening promote cell cycle transition and upregulate Smad pathways in myeloma. Cancer Lett. 2023 Aug 1;568:216284. doi: 10.1016/j.canlet.2023.216284. Epub 2023 Jun 24. PMID: 37356470; PMCID: PMC10408729.
SEQUENCE No. (e.g., 1, 2, 3, etc.); […] (e.g., Cells, Incubation, Reagent, etc.); VALUE and DESCRIPTION.
1; Cells; 5 uL; white, solid bottom 1536-well Greiner assay plate.
2; Compounds; 23 nL; Kalypsis pin tool (Wako USA) equipped with a 1536-well pin head to transfer to the assay plates.
3; Incubation; 48 hours; 37C incubation.
4; Reagent;5uL; CellTiter Glo (Promega).
5; Detector; 425V; Luminescence; Viewlux PerkinElmer.
NOTES (numbers refer to Sequence numbers above)
1. The cell-based screening methods employed in this study were like those previously published. Briefly, the corresponding myeloma cell lines were screened in 1,536-well plates with 500 cells, 5-uL per well for inhibition of cell viability (assessed by measuring ATP levels with CellTiterGlo).
2. NCATS MIPE 4.0 library of approved and investigational drugs were added using the Kalypsis pin tool. Wells treated with DMSO only for 100% viability and media only wells for 0% viability were used as controls.
3. The assay plates were covered and incubated for 48 hours in a 37C, 5% CO2 incubator with controlled humidity.
4. After 48 hours, CellTilter-GloTM luminescent substrate mix (Promega) reagent was added to the assay plate and plates we incubated for 5 min at room temperature.
5. Signal was measured as median relative luminescence units on a ViewLux (PerkinElmer) multiplate reader.
[1] Heske CM, Davis MI, Baumgart JT, Wilson K, Gormally MV, Chen L, Zhang X, Ceribelli M, Duveau DY, Guha R, Ferrer M, Arnaldez FI, Ji J, Tran HL, Zhang Y, Mendoza A, Helman LJ, Thomas CJ. Matrix Screen Identifies Synergistic Combination of PARP Inhibitors and Nicotinamide Phosphoribosyltransferase (NAMPT) Inhibitors in Ewing Sarcoma. Clin Cancer Res. 2017 Dec 1;23(23):7301-7311. doi: 10.1158/1078-0432.CCR-17-1121. Epub 2017 Sep 12. PMID: 28899971; PMCID: PMC6636827.
Potency is the fitted concentration of half-maximal effect.

Compound | viability | Potency
C[C@]12C=CC(=O)C=C1CC[C@@H]1[C@@H]2[C@@H](O)C[C@@]2(C)[C@@H]1CC[C@]2(O)C(=O)CO | 129% | –
CCn1c(-c2nonc2N)nc2cncc(CNC3CCNCC3)c21 | – | 5.26 µM (active)
C[C@@H]1C[C@H]2[C@@H]3CCC4=CC(=O)C=C[C@]4(C)[C@@]3(F)[C@@H](O)C[C@]2(C)[C@@]1(O)C(=O)CO | 136% | –
CCN(CCO)CCCOc1ccc2c(Nc3cc(CC(=O)Nc4cccc(F)c4)[nH]n3)ncnc2c1 | 86.8% | –
CCOC(=O)[C@H]1O[C@H]1C(=O)N[C@@H](CC(C)C)C(=O)NCCC(C)C | 106% | –
Cn1c(=O)c(Oc2ccc(F)cc2F)cc2cnc(NC3CCOCC3)nc21 | 83.1% | –
CN1CC(=O)NC1=NC(=O)Nc1cccc(Cl)c1 | – | 16.6 µM (active)
Cc1[nH]c(C=C2C(=O)Nc3ccc(S(=O)(=O)N(C)c4cccc(Cl)c4)cc32)c(C)c1C(=O)N1CCN(C)CC1 | – | 20.9 µM (active)
CCCCC(C=O)NC(=O)C(CC(C)C)NC(=O)OCc1ccccc1 (stereo not given) | 77.2% | –
CC(=O)OCC(=O)[C@@]12OC(C)(C)O[C@H]1C[C@H]1[C@@H]3C[C@H](F)C4=CC(=O)C=C[C@]4(C)[C@@]3(F)[C@@H](O)C[C@@]12C | 105% | –
CNc1nc(Nc2ccc(C(=O)N3CCOCC3)cc2OC)ncc1Cl | 85.9% | –
CNC(=O)[C@H](CC1=CN=C2C=CCC=C12)NC(=O)[C@@H](CC(=O)NO)CC(C)C | – | 14.8 µM (active)
Cc1cnc(Nc2cccc(CN3CCOCC3)c2)nc1Nc1cccc(S(=O)(=O)NC(C)(C)C)c1 | – | 13.2 µM (active)
Nc1ccc(-c2ccc3ncc4ccc(=O)n(-c5cccc(C(F)(F)F)c5)c4c3c2)cn1 | – | 0.0469 µM (active)
O=C(O)C1=NC(C(=O)O)CC(C=CN2c3cc(O)c(OC4OC(CO)C(O)C(O)C4O)cc3CC2C(=O)O)=C1 (stereo not given) | 115% | –
CC[C@H]1OC(=O)[C@H](C)[C@@H](O[C@H]2C[C@@](C)(OC)[C@@H](O)[C@H](C)O2)[C@H](C)[C@@H](O[C@@H]2O[C@H](C)C[C@H](N(C)C)[C@H]2O)[C@](C)(O)C[C@H](C)C(=NOCOCCOC)[C@H](C)[C@@H](O)[C@]1(C)O | 81.3% | –
CCC(=O)OCC(=O)[C@@]1(OC(=O)CC)[C@@H](C)C[C@@H]2[C@H]3CCC4=CC(=O)C=C[C@]4(C)[C@@]3(F)[C@@H](O)C[C@@]21C | 92.3% | –
NS(=O)(=O)c1cc(Cl)c(Cl)c(S(N)(=O)=O)c1 | 100% | –
CC=C1C2C=C(C)CC1(N)c1ccc(=O)[nH]c1C2 (stereo not given) | 109% | –
CSc1cccc(Nc2ncc3cc(-c4c(Cl)cccc4Cl)c(=O)n(C)c3n2)c1 | 93.4% | –

Compound | viability | Potency
Cc1c(-c2cccc3c(CCCOc4cccc5ccccc45)c(C(=O)O)n(Cc4cccnc4)c23)c(COc2ccc(N3CCN([S+](=O)([O-])N(C)C)CC3)cc2)nn1C | – | 20.9 µM (active)
CC1C(=O)OC2C(O)C34C5CC(C(C)(C)C)C36C(OC(=O)C6O)OC4(C(=O)O5)C12O (stereo not given) | 116% | –
Cc1c(C(=O)Nc2ccc(N3C[C@@H](C)O[C@@H](C)C3)nc2)cccc1-c1ccc(OC(F)(F)F)cc1 | – | 7.43 µM (active)
Fc1ccc(CNc2ncnc3ccc(F)cc23)cc1 | – | 13.2 µM (active)
C[C@]12CCC3=C4CCC(=O)C=C4CC[C@@H]3[C@H]1CC[C@@]2(O)CC#N | 128% | –
O=c1[nH]c(=O)n([C@H]2C[C@@H](O)[C@@H](CO)O2)cc1C(F)(F)F | – | 5.26 µM (active)
CS(=O)(=O)c1ccc(C2=C(c3ccccc3)C(=O)OC2)cc1 | 103% | –
COc1ccc2cc1Oc1ccc(cc1)C[C@H]1c3cc(c(OC)cc3CCN1C)Oc1c(OC)c(OC)cc3c1[C@H](C2)N(C)CC3 | – | 20.9 µM (active)
CC(C)C[C@H](NC(=O)c1cc2ccccc2s1)C(=O)N1CCN(C(=O)[C@H](CO)NS(=O)(=O)c2ccc(Cl)cc2Cl)CC1 | – | 20.9 µM (active)
CCN1C[C@H](C)n2c(c(O)c3c(=O)n(Cc4ccc(F)c(Cl)c4)nc(C(=O)NC)c32)C1=O | 104% | –
C=CC[N+]1([C@H]2C[C@H]3[C@@H]4CC[C@H]5C[C@H](O)[C@@H](N6CCOCC6)C[C@]5(C)[C@@H]4CC[C@]3(C)[C@H]2OC(C)=O)CCCC1 | 123% | –
O=C(NCCCCN1CCOCC1)c1cc2ccccc2o1 | 108% | –
O=C(c1ccc(F)c(F)c1Nc1ccc(I)cc1F)N1CC(O)([C@H]2CCCCN2)C1 | – | 16.6 µM (active)
NC(=O)c1noc([C@H](CCCC2CCCCC2)CC(=O)NO)n1 | – | 16.6 µM (active)
CCOC(=O)N1CCN([N+]([O-])=NOc2cc(ON=[N+]([O-])N3CCN(C(=O)OCC)CC3)c([N+](=O)[O-])cc2[N+](=O)[O-])CC1 | – | 5.9 µM (active)
CC1(C)OC2CC3C4CC(F)C5=CC(=O)C=CC5(C)C4C(O)CC3(C)[C@]2(C(=O)CO)O1 (stereo not given in full) | 114% | –
Cc1ccc(NC(=O)c2cccc(N(C)C)c2)cc1NC(=O)c1ccc(O)cc1 | – | 0.166 µM (active)
CCNC(=O)[C@H]1O[C@@H](n2cnc3c(N)nc(NCCc4ccc(CCC(=O)O)cc4)nc32)[C@H](O)[C@H]1O | 111% | –
CC(=O)N1CCN(c2ccc(OCc3nn(C)c(C)c3-c3cccc4c(CCCOc5cc(C)c(Cl)c(C)c5)c(C(=O)O)n(Cc5cccnc5)c34)cc2)CC1 | – | 7.43 µM (active)
N#CC(c1ccc(Cl)cc1)c1c(Cl)cc(-n2ncc(=O)[nH]c2=O)cc1Cl (stereo not given) | – | 20.9 µM (active)
